Assay results: the supplement of paper PMC12494721
Where a name gives a salt, the structure may show the parent alone.

Test system: Ruminococcus gnavus DSM 108212
Test: growth (OD595) fold change vs plate DMSO controls (fold change (ratio)); higher = more growth
Conditions: incubation time: 27 h, anaerobic, 37 °C
Summary of the method: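 After 27 h at 37 °C under anaerobic conditions, 96-well cultures in mGAM were shaken and read at 595 nm. The readings were blank-subtracted, corrected for compound background using 20 µM compound solutions in water, and converted to OD with a calibration factor of 5. Growth is defined as the fold change over the median of DMSO controls on each plate. Fold changes above 1.5 were set to NA, and each value is the mean of 2 biological replicates.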

Row | SMILES | growth
1 | CCc1nc(N)nc(N)c1-c1ccc(Cl)cc1 [Pyrimethamine] (20 µM) | 1.17
2 | CC(=O)Oc1cccc2c1C(=O)c1c(OC(C)=O)cc(C(=O)O)cc1C2=O [Diacerein] (20 µM) | 0.904
3 | CC(C)(CO)[C@@H](O)C(=O)NCCCO [(D)-Panthenol] (20 µM) | 1.15
4 | CCc1cc(Cl)c(OC)c(C(=O)NC[C@@H]2CCCN2CC)c1O [(S,-) Eticlopride hydrochloride] (20 µM) | 0.979
5 | O=C1c2cccc(O)c2C(=O)c2c(O)cccc21 [Danthron] (20 µM) | 0.841
6 | CN(C)CCC(c1ccc(Br)cc1)c1ccccn1 (centres undefined) [Brompheniramine maleate] (20 µM) | 1.17
7 | NC[C@H]1O[C@H](O[C@H]2[C@H](O[C@@H]3O[C@H](CO)[C@@H](O)[C@H]3O)[C@@H](O)[C@H](N)C[C@@H]2N)[C@H](N)[C@@H](O)[C@@H]1O [Ribostamycin sulfate salt] (20 µM) | 1.2
8 | NS(=O)(=O)c1cc2c(cc1Cl)N=CNS2(=O)=O [Chlorothiazide] (20 µM) | 0.966
9 | CCc1oc2ccccc2c1C(=O)c1cc(Br)c(O)c(Br)c1 [Benzbromarone] (20 µM) | 0.873
10 | O=C1NCN(c2ccccc2)C12CCN(CCCC(c1ccc(F)cc1)c1ccc(F)cc1)CC2 [Fluspirilene] (20 µM) | 1.01
11 | C[C@H](CCC(=O)O)[C@H]1CC[C@H]2[C@@H]3C(=O)C[C@@H]4CC(=O)CC[C@]4(C)[C@H]3CC(=O)[C@]12C [Dehydrocholic acid] (20 µM) | 0.872
12 | CCn1cc(C(=O)O)c(=O)c2ccc(C)nc21 [Nalidixic acid sodium salt] (20 µM) | 1.13
13 | COc1cc(C(=O)NS(=O)(=O)c2ccccc2C)ccc1Cc1cn(C)c2ccc(NC(=O)OC3CCCC3)cc12 [Zafirlukast] (20 µM) | 0.355
14 | NCCc1ccc(O)c(O)c1 [Dopamine hydrochloride] (20 µM) | 0.996
15 | Cc1c(-c2ccccc2)oc2c(C(=O)OCCN3CCCCC3)cccc2c1=O [Flavoxate hydrochloride] (20 µM) | 1.14
16 | Oc1c(I)cc(Cl)c2cccnc12 [Clioquinol] (20 µM) | 0.671
17 | CN(C)C(=N)NC(=N)N [Metformin hydrochloride] (20 µM) | 1.26
18 | N=C(N=C(N)N)N1CCOCC1 [Moroxidine hydrochloride] (20 µM) | 1.39
19 | CCOCC(O)COc1ccc(NC(=O)CC[S+](C)C)cc1 (centres undefined) [Suplatast Tosylate] (20 µM) | 1
20 | CCN1CCN(c2cc3c(cc2F)c(=O)c(C(=O)O)cn3C2CC2)CC1 [Enrofloxacin] (20 µM) | 1.29

Row | SMILES | growth
21 | C=C1c2c(Cl)ccc(O)c2C(O)=C2C(=O)[C@]3(O)C(O)=C(C(N)=O)C(=O)[C@@H](N(C)C)[C@@H]3[C@@H](O)[C@H]12.O=C(O)c1cc(S(=O)(=O)O)ccc1O [Meclocycline sulfosalicylate] (20 µM) | 0.113
22 | C#CCN(C)CCCOc1ccc(Cl)cc1Cl [Clorgyline hydrochloride] (20 µM) | 0.97
23 | CC1(C)[C@H](C(=O)O)N2C(=O)C[C@H]2S1(=O)=O [Sulbactam] (20 µM) | 1.21
24 | CC(C)(C)C(=O)C(Oc1ccc(Cl)cc1)n1ccnc1 (centres undefined) [Climbazole] (20 µM) | 0.922
25 | CC1(C)O[C@@H]2[C@@H](CO[C@@]3(COS(N)(=O)=O)OC(C)(C)O[C@@H]23)O1 [Topiramate] (20 µM) | 1.06
26 | CN1CCC(OC(c2ccccc2)c2ccccc2)CC1 [Diphenylpyraline hydrochloride] (20 µM) | 1.13
27 | O=c1[nH]c(=O)n([C@H]2C[C@H](O)[C@@H](CO)O2)cc1/C=C/Br [Brivudine] (20 µM) | 1.06
28 | COC(=O)C1=C(C)NC(C)=C(C(=O)OCC(C)C)C1c1ccccc1[N+](=O)[O-] (centres undefined) [Nisoldipine] (20 µM) | 0.871
29 | CCOC(=O)C(C)(C)Oc1ccc(Cl)cc1 [Clofibrate] (20 µM) | 0.977
30 | CC(C)[C@H]1CC[C@H](C(=O)N[C@H](Cc2ccccc2)C(=O)O)CC1 [Nateglinide] (20 µM) | 0.903
31 | O=C1OC(c2ccc(O)cc2)(c2ccc(O)cc2)c2ccccc21 [Phenolphthalein] (20 µM) | 0.964
32 | COc1cc2c(cc1OC)C(=O)C(CC1CCN(Cc3ccccc3)CC1)C2 (centres undefined) [Donepezil hydrochloride] (20 µM) | 0.917
33 | CC1=C(CC(=O)O)c2cc(F)ccc2/C1=C\c1ccc([S+](C)[O-])cc1 (centres undefined) [Sulindac] (20 µM) | 1.3
34 | Cc1cn([C@H]2C=C[C@@H](CO)O2)c(=O)[nH]c1=O [Stavudine] (20 µM) | 0.994
35 | C[C@]12CCC(=O)C=C1CC[C@@H]1[C@@H]2C(=O)C[C@@]2(C)[C@H]1CC[C@]2(O)C(=O)CO [Cortisone] (20 µM) | 1.23
36 | C/C(O)=C(\C#N)C(=O)Nc1ccc(C(F)(F)F)cc1 [Teriflunomide] (20 µM) | 0.966
37 | C[N+](C)(C)CCCCCC[N+](C)(C)C [Hexamethonium dibromide dihydrate] (20 µM) | 0.892
38 | COC(=O)CCc1ccc(OCC(O)CNC(C)C)cc1 (centres undefined) [Esmolol hydrochloride] (20 µM) | 0.947
39 | O=C(O)Cc1ccccc1Oc1ccc(Cl)cc1Cl [Fenclofenac] (20 µM) | 1
